Where “and” joins values, the source holds several entries; their conditions need not be identical. Identical values can stand only once. Records with an inconclusive call do not appear. Some compounds were tested as several samples or in several runs, with calls that do not always agree. Calls of active or inactive are those of the source. The calls were made as follows, unless noted: active = hit-call score of the fitted dose curve at least 0.9, where 1 is the maximum; inconclusive = response in the unintended direction; inactive = score below 0.9.
Legend:
[1] = CCTE_Simmons_CellTiterGLO_HEK293T: Viability Assessment in CCTE's Assays for Thyroperoxidase (TPO) Inhibition, Simmons Lab (AID 2283665);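 as to AC50: cells exposed to compound for 24 h before readout; actives reduce ATP signal below DMSO vehicle meaning cytotoxicity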
Method in brief: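 HEK293T cells in DMEM with 1% FBS were dosed with 8 concentrations (5 nM–87.5 uM final, 0.5% DMSO) for 24 hr at 37C; ATP content was read by CellTiter-Glo luminescence, loss-of-signal versus DMSO, three biological replicates.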

[2] = STM_H9_OrnCyssISnorm_ratio: Stemina devTOX quickPredict H9 human embryonic stem cell (hESC)-based Assay for Ornithine (ORN):Cystine (CYSS) Ratio (AID 2283714)
Method in brief: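 Undifferentiated H9 hESCs were exposed to compound for 72h with media and chemical replaced every 24h. Final 24-h conditioned media were deproteinized and analysed by UPLC-HRMS. ORN and CYSS peak areas were normalized to C13 internal standards and the ratio taken versus 0.1% DMSO.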

[3] = CEETOX_H295R_MTT_cell_viability: Viability Assessment in the CeeTox HT-H295R MTT Assay (AID 2283718; active = hit-call score of the fitted dose curve at least 0.9, where 1 is the maximum; inactive = score below 0.9;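 as to AC50: curve fitted both ways so AC50 may mark viability loss or gain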)
Method in brief: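 H295R cells prestimulated 48 h with 10 uM forskolin, then exposed 48 h to test chemical (0.1% DMSO final). Viability by MTT (0.5 mg/ml, 4 h, 37 C), absorbance 570/650 nm; percent change versus DMSO, bidirectional fit.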

[4] = target: Luciferin 4-monooxygenase (Photinus pyralis) (UniProt P08659); test: CCTE_Simmons_QuantiLum_inhib_2: CCTE's Firefly Luciferase Inhibition Assay, Simmons Lab (AID 2283767);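 as to AC50: potency for inhibitors that lower luciferase luminescence relative to DMSO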
Method in brief: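 Recombinant firefly luciferase (5 ng/well, 200 mM potassium phosphate with 1 mg/ml BSA) was exposed to 8 concentrations from 5 nM to 87.5 uM (final, 0.5% DMSO) for 30 min at 37C in the dark. Loss of luminescence versus DMSO was read after injecting D-luciferin/ATP-analogue reagent.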

[5] = ACEA_ER_AUC_viability: ACEA Biosciences xCELLigence Real-Time Cell Analysis on Estrogen Receptor Agonism for Viability (AID 2283782);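 also: continuous compound exposure with impedance area under curve over 80 h; hit means loss of impedance signal meaning reduced cell growth or viability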
Method in brief: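 T-47D human breast cells in phenol red-free RPMI1640 with 10% charcoal-stripped FBS were dosed with an 8-point 1:4 dilution series from 100 uM top final concentration, in duplicate. Impedance-based growth was followed for 80 h; AUC analysed versus DMSO.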

[6] = STM_H9_CystineISnorm_perc: Stemina devTOX quickPredict H9 human embryonic stem cell (hESC)-based Assay for Cystine (CYSS) Metabolite Biomarker, Normalized (AID 2283713; active = hit-call score of the fitted dose curve at least 0.9, where 1 is the maximum; inactive = score below 0.9)
Method in brief: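 Undifferentiated H9 hESCs were exposed to compound for 72h, with medium and compound replaced every 24h. Final-24h conditioned medium was deproteinized and analyzed by UPLC-HRMS. Cystine EIC area was normalized to spiked C13 standard and 0.1% DMSO median.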

[7] = ACEA_AR_agonist_AUC_viability: ACEA Biosciences xCELLigence Real-Time Cell Analysis on Androgen Receptor Agonism for Viability (AID 2283775);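 as to AC50: viability read 80 hours after compound addition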
Method in brief: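 Read-out is area under the impedance curve at 80 h post-dose in 22Rv1 cells, with DMSO as baseline and signal loss taken as reduced viability. Compounds ran in duplicate from 100 uM final.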

[8] = ACEA_AR_antagonist_AUC_viability: ACEA Biosciences xCELLigence Real-Time Cell Analysis on Androgen Receptor Antagonism for Viability (AID 2283776);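 also: 22Rv1 human prostate cancer cells growing on impedance electrode plates; area under impedance growth curve at 80 h after dosing as viability; hits lower the growth signal relative to DMSO meaning cytotoxicity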
Method in brief: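 Impedance read-out (RT-CES): area under growth curve at 80 h post-dose, loss of signal scored vs DMSO baseline. 22Rv1 cells; 8-pt 1:4 series, top 100 uM final, ≤0.5% DMSO; biological duplicate.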

[9] = Tanguay_ZF_120hpf_TR_legacy: (Legacy) Oregon State University Tanguay Lab 120 Hour Post-fertilization zebrafish Assay for Touch Response (AID 2283667)
Method in brief: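 Tropical 5D wild-type zebrafish embryos were exposed statically in sealed, foil-covered plates at 28C until 120 hpf, with 0.64% (vol/vol) final DMSO. Touch response was scored as present or absent; embryos that died were not scored.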

[10] = CCTE_Padilla_ZF_144hpf_TERATOSCORE: (Legacy) CCTE's 144 Hour Post-fertilization zebrafish Assay Teratoscore, Padilla Lab (AID 2283679; active = hit-call score of the fitted dose curve at least 0.9, where 1 is the maximum; inactive = score below 0.9;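 also: zebrafish embryos with chorions exposed by immersion from 6-8 hpf to 5 dpf with daily renewal; teratogenicity score from eye scoring of death hatching and malformations at 144 hpf; higher score means more developmental defects relative to DMSO baseline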)
Method in brief: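 Larvae scored by eye at 144 hpf for death, hatching and malformations after a day in clean Hanks'. Before that, daily-renewed exposure at 80 uM (0.4% DMSO, 26C) from roughly 6-8 hpf through 5 dpf, 4 embryos per chemical.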

[11] = Tanguay_ZF_120hpf_ActivityScore_legacy: (Legacy) Oregon State University Tanguay Lab 120 Hour Post-fertilization zebrafish Assay Score for Activity (AID 2283742);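 as to AC50: static exposure from 6 hpf until 120 hpf at 28 °C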
Method in brief: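 Tropical 5D wild-type zebrafish embryos, dechorionated with pronase at 4 hpf, were exposed singly from 6 hpf to 120 hpf statically at 28C in 0.64% DMSO. Malformations and mortality were scored as binary by brightfield, with the activity score combining 18 morphology components.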

[12] = target: AR (gene 367) (UniProt P10275); test: ACEA_AR_agonist_80hr: ACEA Biosciences xCELLigence Real-Time Cell Analysis on Androgen Receptor Agonism for Proliferation (AID 2283783);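 also: hits increase impedance growth signal above DMSO baseline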
Method in brief: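 22Rv1 human prostate cancer cells were seeded after preconditioning in assay medium and monitored overnight, then dosed in an eight-point 1:4 dilution series from 100 uM (≤0.5% DMSO). Impedance-based growth was read at 80 h, gain-of-signal versus DMSO.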

[13] = STM_H9_OrnithineISnorm_perc: Stemina devTOX quickPredict H9 human embryonic stem cell (hESC)-based Assay for Ornithine (ORN) Metabolite Biomarker, Normalized (AID 2283712; active = hit-call score of the fitted dose curve at least 0.9, where 1 is the maximum; inactive = score below 0.9;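 also: ornithine released into spent medium during last day measured by mass spectrometry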)
Method in brief: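 Undifferentiated pluripotent H9 hESCs were exposed to compound for 72h, with media and compound replaced every 24h. Ornithine in final 24-h conditioned media was measured by UPLC-HRMS, normalized to 13C-labeled spike-in standard and to median 0.1% DMSO control.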

[14] = tested on: zebrafish Androgen Receptor (AR), gene 100005148; test: ATG_zfAR_XSP1: Attagene TRANS-FACTORIAL Multi-Species (XSP1) HepG2 Assay for zebrafish Androgen Receptor (AR) (AID 2283771)
Method in brief: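 HepG2 cells were transiently transfected with a zebrafish AR-GAL4 reporter system and partially stimulated with 3 nM 6-alpha-fluorotestosterone. Reporter mRNA was measured after 24 h dosing by RT-PCR with capillary electrophoresis, and gain-of-signal was fitted relative to DMSO.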

[15] = target: zebrafish Estrogen Receptor (ESR1), esr1 (gene 259252) (UniProt P57717); test: ATG_zfER1_XSP1: Attagene TRANS-FACTORIAL Multi-Species (XSP1) HepG2 Assay for zebrafish Estrogen Receptor (ESR1) (AID 2283772)
Method in brief: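 Reporter mRNA induction, gauged via RT-PCR/capillary electrophoresis fluorescence relative to DMSO controls, in HepG2 cells transiently carrying GAL4-UAS reporter units; 24 h dosing.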

[16] = tested on: zebrafish Estrogen Receptor (ESR2B), gene 317733; test: ATG_zfER2b_XSP1: Attagene TRANS-FACTORIAL Multi-Species (XSP1) HepG2 Assay for zebrafish Estrogen Receptor (ESR2B) (AID 2283773)
Method in brief: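 HepG2 cells transiently transfected with multiple GAL4-UAS reporter units expressing chimeric zebrafish ER2b-Gal4; 24 h chemical exposure with 3 nM 6-alpha-fluorotestosterone present. Reporter mRNA measured by RT-PCR and capillary electrophoresis; gain of signal fitted versus DMSO.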

Luciferin 4-monooxygenase (Photinus pyralis), sequence (P08659 whole entry, looked up): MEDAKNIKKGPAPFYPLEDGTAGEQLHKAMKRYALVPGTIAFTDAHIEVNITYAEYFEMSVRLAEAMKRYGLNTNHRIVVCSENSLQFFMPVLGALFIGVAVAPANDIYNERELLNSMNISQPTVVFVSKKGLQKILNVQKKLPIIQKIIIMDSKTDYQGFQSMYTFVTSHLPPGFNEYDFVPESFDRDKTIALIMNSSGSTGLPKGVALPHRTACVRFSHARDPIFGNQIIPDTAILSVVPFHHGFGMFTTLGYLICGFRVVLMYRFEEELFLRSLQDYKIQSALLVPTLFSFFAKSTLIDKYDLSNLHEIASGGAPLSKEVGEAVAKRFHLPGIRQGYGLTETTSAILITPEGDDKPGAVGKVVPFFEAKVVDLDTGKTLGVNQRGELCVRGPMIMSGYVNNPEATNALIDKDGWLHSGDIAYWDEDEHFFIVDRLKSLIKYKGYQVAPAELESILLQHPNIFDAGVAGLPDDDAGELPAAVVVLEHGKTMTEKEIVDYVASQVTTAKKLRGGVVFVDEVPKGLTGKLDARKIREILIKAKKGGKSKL
AR (gene 367), sequence (P10275 whole entry, looked up): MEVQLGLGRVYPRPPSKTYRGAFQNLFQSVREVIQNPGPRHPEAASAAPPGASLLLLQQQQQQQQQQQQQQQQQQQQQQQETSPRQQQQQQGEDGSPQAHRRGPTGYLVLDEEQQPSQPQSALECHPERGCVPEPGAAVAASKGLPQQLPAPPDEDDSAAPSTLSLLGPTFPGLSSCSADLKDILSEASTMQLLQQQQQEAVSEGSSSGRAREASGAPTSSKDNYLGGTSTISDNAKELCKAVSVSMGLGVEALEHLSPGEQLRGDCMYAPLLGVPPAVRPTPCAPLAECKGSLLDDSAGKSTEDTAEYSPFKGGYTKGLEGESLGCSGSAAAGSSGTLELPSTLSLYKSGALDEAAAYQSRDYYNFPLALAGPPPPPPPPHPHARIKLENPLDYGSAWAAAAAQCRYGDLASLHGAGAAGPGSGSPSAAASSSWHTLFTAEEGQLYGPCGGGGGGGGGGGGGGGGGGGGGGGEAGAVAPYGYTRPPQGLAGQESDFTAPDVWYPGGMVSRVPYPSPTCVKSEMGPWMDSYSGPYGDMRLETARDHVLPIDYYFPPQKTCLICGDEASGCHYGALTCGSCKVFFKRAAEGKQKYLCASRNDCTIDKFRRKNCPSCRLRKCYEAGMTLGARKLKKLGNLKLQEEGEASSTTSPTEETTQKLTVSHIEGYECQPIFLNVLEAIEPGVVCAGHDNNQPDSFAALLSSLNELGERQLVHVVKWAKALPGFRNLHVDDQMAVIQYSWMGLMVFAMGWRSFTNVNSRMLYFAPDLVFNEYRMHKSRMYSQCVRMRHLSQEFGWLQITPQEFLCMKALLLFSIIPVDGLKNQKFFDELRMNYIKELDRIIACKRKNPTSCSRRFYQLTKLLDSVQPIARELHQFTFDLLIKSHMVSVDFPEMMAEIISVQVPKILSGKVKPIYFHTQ
zebrafish Estrogen Receptor (ESR1), esr1 (gene 259252), sequence (P57717 whole entry, looked up, the tested form may be a part): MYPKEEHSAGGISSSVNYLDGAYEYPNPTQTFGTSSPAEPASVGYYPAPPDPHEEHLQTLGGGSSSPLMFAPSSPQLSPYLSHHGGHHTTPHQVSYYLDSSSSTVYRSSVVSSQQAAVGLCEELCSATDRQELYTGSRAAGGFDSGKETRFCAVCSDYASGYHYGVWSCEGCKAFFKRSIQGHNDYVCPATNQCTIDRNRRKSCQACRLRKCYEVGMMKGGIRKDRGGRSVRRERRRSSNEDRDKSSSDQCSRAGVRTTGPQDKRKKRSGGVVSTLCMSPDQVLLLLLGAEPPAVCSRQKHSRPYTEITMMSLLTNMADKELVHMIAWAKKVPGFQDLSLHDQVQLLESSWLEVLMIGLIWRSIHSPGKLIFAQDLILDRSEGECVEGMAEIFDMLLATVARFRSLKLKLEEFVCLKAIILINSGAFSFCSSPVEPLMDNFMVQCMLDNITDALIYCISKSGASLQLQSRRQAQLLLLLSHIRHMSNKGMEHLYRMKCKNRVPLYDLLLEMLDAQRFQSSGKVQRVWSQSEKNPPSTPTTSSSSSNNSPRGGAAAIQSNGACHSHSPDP

SMILES: CC(=O)OC/C=C(C)/C=C/C=C(C)/C=C/C1=C(C)CCCC1(C)C
- outcome [1]: inactive
- AC50 [2]: 78.1 µM (active)
- AC50 [3]: 73.7 µM (active)
- outcome [4]: inactive
- AC50 [5]: 68.5 µM (active)

SMILES: O=C(O)c1ccccc1O
- AC50 [6]: 1490 µM (active)
- outcome [7]: inactive

SMILES: CC(C)(C)c1cccc(O)c1
- outcome [1]: inactive
- outcome [3]: inactive
- outcome [4]: inactive
- outcome [7]: inactive
- outcome [8]: inactive

SMILES: CCCCCCOc1ccc(O)cc1
- AC50 [1]: 66.1 µM (active)
- AC50 [4]: 53.8 µM (active)
- AC50 [7]: 10.9 µM (active)
- AC50 [8]: 10.4 µM (active)
- AC50 [5]: 67.3 µM (active)

SMILES: CCCCCCCCCCCCS
- AC50 [1]: 83.5 µM (active)
- outcome [4]: inactive

SMILES: C[C@]12CC[C@@H]3c4ccc(O)cc4CC[C@H]3[C@@H]1CC[C@@H]2O
- outcome [1]: inactive
- outcome [9]: inactive
- AC50 [10]: 12 µM (active)
- outcome [3]: inactive
- outcome [11]: inactive
- outcome [4]: inactive
- AC50 [7]: 0.05 µM (active)
- outcome [7]: inactive
- AC50 [8]: 85.9 µM (active)
- outcome [8]: inactive

SMILES: COC(=O)C(C)Oc1ccc(Oc2ncc(C(F)(F)F)cc2Cl)cc1 (centres undefined)
- outcome [3]: inactive
- outcome [7]: inactive
- outcome [8]: inactive

SMILES: CCCCCCCCCCOC(=O)c1ccccc1C(=O)OCCCCCCCC
- outcome [3]: inactive
- outcome [7]: inactive
- outcome [8]: inactive

SMILES: [O-]/[N+](=N\O)c1ccccc1
- outcome [1]: inactive
- AC50 [4]: 31.7 µM (active)

SMILES: CCCc1ccc(O)cc1
- AC50 [1]: 87.9 µM (active)
- outcome [3]: inactive
- outcome [4]: inactive
- outcome [7]: inactive
- outcome [8]: inactive

SMILES: O=C(c1ccc(OCCN2CCCCC2)cc1)c1c(-c2ccc(O)cc2)sc2cc(O)ccc12
- AC50 [1]: 20 µM (active)
- AC50 [10]: 86.8 µM (active)
- outcome [3]: inactive
- outcome [11]: inactive
- outcome [4]: inactive
- AC50 [7]: 50 µM (active)
- AC50 [8]: 21.7 µM (active)
- AC50 [5]: 11.1 µM (active) and 17.8 µM (active) and 18 µM (active)

SMILES: CCc1cccc(O)c1
- outcome [1]: inactive
- AC50 [4]: 55.2 µM (active)
- outcome [7]: inactive
- outcome [8]: inactive
- outcome [5]: inactive

SMILES: O=C(O)CS
- outcome [1]: inactive
- outcome [4]: inactive
- outcome [8]: inactive
- outcome [5]: inactive

SMILES: CC(=O)Nc1cc(S(=O)(=O)O)cc2cc(S(=O)(=O)O)c(N=Nc3ccccc3)c(O)c12
- AC50 [1]: 17.3 µM (active)
- AC50 [4]: 21.2 µM (active)
- outcome [8]: inactive

SMILES: CCCCCCCCCCCCOCCOS(=O)(=O)O
- AC50 [1]: 78.3 µM (active)
- outcome [4]: inactive
- outcome [8]: inactive
- AC50 [5]: 84.1 µM (active)

SMILES: CCC(C)(C)C1CCC(=O)CC1
- outcome [1]: inactive
- outcome [4]: inactive
- outcome [8]: inactive
- outcome [12]: inactive

SMILES: CCCCOCCOCCO
- outcome [9]: inactive
- outcome [11]: inactive
- outcome [7]: inactive
- outcome [8]: inactive

SMILES: CCCCN(CCO)CCO
- outcome [2]: inactive

SMILES: CN1CCc2cccc3c2[C@H]1Cc1ccc(O)c(O)c1-3
- AC50 [1]: 14.4 µM (active)
- AC50 [4]: 12.5 µM (active)
- AC50 [7]: 11.4 µM (active)
- AC50 [8]: 4.25 µM (active)
- AC50 [5]: 7.27 µM (active)

SMILES: O=C1OC2(c3ccc(O)cc3Oc3cc(O)ccc32)c2ccccc21
- outcome [1]: inactive
- outcome [4]: inactive
- outcome [7]: inactive
- outcome [8]: inactive

SMILES: COC(=O)c1ccc(C(=O)OC)cc1
- AC50 [10]: 4.57 µM (active)
- outcome [13]: inactive
- outcome [6]: inactive
- outcome [2]: inactive
- outcome [3]: inactive
- AC50 [11]: 77.4 µM (active)
- outcome [7]: inactive
- outcome [8]: inactive
- outcome [5]: inactive

SMILES: CC/C(=C(\c1ccccc1)c1ccc(OCCN(C)C)cc1)c1ccccc1
- AC50 [1]: 8.72 µM (active) and 6.64 µM (active)
- outcome [9]: inactive
- AC50 [10]: 1.43 µM (active) and 1.58 µM (active)
- outcome [3]: inactive
- AC50 [11]: 31.1 µM (active)
- outcome [11]: inactive
- outcome [4]: inactive
- outcome [14]: inactive
- outcome [15]: inactive
- outcome [16]: inactive
- AC50 [7]: 10.4 µM (active)
- AC50 [8]: 11 µM (active)
- outcome [8]: inactive
- AC50 [5]: 17.7 µM (active) [middle of 5 runs]

SMILES: O=c1cc(-c2ccc(O)cc2)oc2cc(O)cc(O)c12
- outcome [1]: inactive
- AC50 [4]: 7.35 µM (active)
- AC50 [7]: 12.7 µM (active)
- AC50 [8]: 6.43 µM (active)

SMILES: CCOC(=O)C=Cc1ccccc1
- AC50 [2]: 24.8 µM (active)
- outcome [5]: inactive

SMILES: CCCCCC1C(=O)CCC1CC(=O)OC (centres undefined)
- outcome [3]: inactive

SMILES: COC(=O)c1cccc(C(=O)OC)c1
- outcome [3]: inactive
- outcome [7]: inactive
- outcome [8]: inactive

SMILES: O=C1CCCCCCCCCCCC(=O)OCCO1
- AC50 [2]: 13.2 µM (active)
- AC50 [5]: 71.8 µM (active)

SMILES: NC(N)=S
- outcome [1]: inactive
- AC50 [4]: 10.4 µM (active)
- outcome [4]: inactive
- outcome [7]: inactive
- outcome [8]: inactive
